According to PubChem BioAssay:

Biological target: Follistatin (Homo sapiens) (UniProt P19883)
Assay: follistatin binders on small-molecule microarrays, primary screen, biochemical, small-molecule microarray, 635/667 nm fluorescence (AID 1132)
Conditions: FST binding, 635 nm fluorescence, higher = more signal

Sequence of Follistatin (Homo sapiens) (P19883 whole entry, looked up): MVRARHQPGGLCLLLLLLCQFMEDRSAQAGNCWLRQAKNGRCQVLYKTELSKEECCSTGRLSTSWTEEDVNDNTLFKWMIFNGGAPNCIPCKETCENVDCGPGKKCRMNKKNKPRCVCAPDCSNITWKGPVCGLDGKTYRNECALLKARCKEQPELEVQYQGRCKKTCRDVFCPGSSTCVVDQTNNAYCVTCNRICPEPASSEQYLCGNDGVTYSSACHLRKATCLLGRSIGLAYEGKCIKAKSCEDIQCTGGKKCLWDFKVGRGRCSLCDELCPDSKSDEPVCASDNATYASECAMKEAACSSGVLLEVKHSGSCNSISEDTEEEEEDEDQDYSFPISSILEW

**Q.** With `COC(=O)C1=CC(CCCO)=CC(c2ccc(CN3CCCC3)cc2)N(Cc2cccc(OC(F)(F)F)c2)C=C1C(=O)OC` (stereo not given) as the compound, how does the composite z-score read?
**A.** 0.325

**Q.** `NC(=O)NCC#Cc1ccc2c(c1)[C@]1(C(=O)N2)[C@H](c2ccccc2OCCO)N2[C@H](c3ccccc3)[C@H](c3ccccc3)OC(=O)[C@H]2[C@@H]1C(=O)O` was tested. Which composite z-score did it give?
**A.** 0.728

**Q.** How did the composite z-score turn out when `COC(=O)[C@@H]1N=C(c2ccc(OCCCO)cc2)O[C@@H]1c1ccccc1` was run?
**A.** -1.36

**Q.** For `C=CCC(OC(C)=O)[C@@H]1[C@@H](N(Cc2cccc3ccccc23)C(=O)Cc2ccc(OC)cc2)c2cc(OCCCO)ccc2N1C(=O)c1ccc(-c2ccccc2)cc1` (stereo not given in full), which composite z-score is on record?
**A.** 0.662

**Q.** `CC(C)[Si]1(C(C)C)OCc2cc(-c3ccc(-c4ccc(Cl)c(Cl)c4)o3)nc(-c3ccccc3)c21` was tested. Which composite z-score did it give?
**A.** -0.751
